Shown are actives, neighbours in structure and some others; about 0.88% of the full set was active somewhere.
RGS4 inhibitor: human RGS4 inhibition | P49798 | Transcreener GDP fluorescence polarization, RGS4-accelerated GTP hydrolysis | Potency, µM (top dose mostly 114 µM), for inactives: top-dose activity change, negative = inhibition, hits mostly inhibitors | 390,000 compounds, 0.039% hits | AID 504845; also: potency is read from the fitted curve at half-maximal effect; % is scaled to controls: 0 for no effect and ±100 for the full control effect; nearly all actives have a fitted effect of over 75% in size
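MLSMR compounds (23 nl, pin-transferred) preincubated 10 min at room temperature with a 500nM (2x) first reagent, then RGS4 at 900nM (2x) plus Transcreener GDP mix added; fluorescence polarization (620/688 nm) read before and after 90 min at 30 °C.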
Six1-Eya2 inh: Six1/Eya2 interaction inhibition | AID 651725 | AlphaScreen GST-Six1/His-Eya2 binding, biochemical; active compounds read low | 360,000 compounds, 0.56% hits | activity change, % (concentration not given with the values) | Q15475+O00167; in the data active = activity change below about -65%; inconclusive = mostly about -30% to -63%; also: % is scaled to controls: 0 for no effect and ±100 for the full control effect
Target sequence (O00167 whole entry, looked up): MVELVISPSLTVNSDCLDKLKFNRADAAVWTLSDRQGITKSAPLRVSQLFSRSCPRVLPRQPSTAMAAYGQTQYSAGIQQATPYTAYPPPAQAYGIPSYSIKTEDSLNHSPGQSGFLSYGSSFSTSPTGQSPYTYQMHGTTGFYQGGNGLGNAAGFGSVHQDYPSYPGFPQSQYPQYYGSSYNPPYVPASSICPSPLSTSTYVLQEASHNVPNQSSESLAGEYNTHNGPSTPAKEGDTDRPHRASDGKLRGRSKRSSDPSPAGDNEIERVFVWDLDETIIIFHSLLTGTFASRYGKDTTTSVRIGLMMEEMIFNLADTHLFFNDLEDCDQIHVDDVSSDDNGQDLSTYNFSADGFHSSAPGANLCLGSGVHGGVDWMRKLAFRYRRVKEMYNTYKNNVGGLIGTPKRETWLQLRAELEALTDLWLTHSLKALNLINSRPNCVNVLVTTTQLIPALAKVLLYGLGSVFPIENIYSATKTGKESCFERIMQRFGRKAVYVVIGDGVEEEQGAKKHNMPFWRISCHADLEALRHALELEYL
Target sequence (Q15475 whole entry, looked up): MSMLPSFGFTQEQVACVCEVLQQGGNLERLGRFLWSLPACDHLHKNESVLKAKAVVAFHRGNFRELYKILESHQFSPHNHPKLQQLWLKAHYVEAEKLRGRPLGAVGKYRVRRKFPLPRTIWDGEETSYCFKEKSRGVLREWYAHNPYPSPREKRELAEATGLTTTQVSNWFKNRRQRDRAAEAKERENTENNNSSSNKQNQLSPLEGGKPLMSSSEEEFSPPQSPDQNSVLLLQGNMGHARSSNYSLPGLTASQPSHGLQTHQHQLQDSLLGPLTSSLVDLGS
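AlphaScreen with GST-Six1 and His-Eya2 (5X mix: 250 nM and 500 nM), glutathione donor and nickel acceptor beads; buffer 50 mM Tris pH 8.0, 300 mM NaCl, 1 mM TCEP; 1 h at 37 C in the dark.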
CtBP-E1A inh: CtBP/E1A binding inhibition; AlphaScreen GST-E1A/His-CtBP binding, 1536-well; active compounds read low; activity change, % (no concentration beside the values); 340,000 compounds, 0.49% hits; in the data active = activity change below about -65%; inconclusive = mostly about -30% to -63%; also: % is scaled to controls: 0 for no effect and ±100 for the full control effect
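Homogeneous bead-based format: GST-tagged E1A captured on glutathione donor beads, His-tagged CtBP on nickel acceptor beads; compounds precede bead addition by 2 h at 37 °C.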
pAkt inh: inhibitors of Akt phosphorylation; Neuro2A IGF-stimulated pAkt S473 HTRF, 20 min; active compounds read low; 360,000 compounds, 0.32% hits; AID 651550; activity change, % for hits at 50 µM; in the data active = activity change below about -80%; inconclusive = mostly about -51% to -80%; also: % is scaled to controls: 0 for no effect and ±100 for the full control effect
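Neuro2A cells in DMEM with 0.5% FBS, overnight at 37 deg C, given compound at single 50 µM final, then IGF (6 nM final) for 20 min at 37 deg C. Lysed; phospho-Akt Ser473 by HTRF after 24 h, 665/615 ratio.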
Glioma ERSR ind: ER stress response induction in glioma. AID 602332. 420,000 compounds, 0.02% hits. Potency, µM, for inactives: at the top dose activation, actives largely listed as activators. U87-MG GRP78 promoter luciferase reporter, 16 h; also: potency is read from the fitted curve at half-maximal effect; series mostly up to about 76 µM; % of control where 0% means no effect; nearly all actives have a fitted effect of over 35% in size
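Stably transfected U87-MG glioma cells carrying a GRP78-based luciferase sensor; 16 h compound incubation. Luminescence end-point read 10 min after Bright-Glo addition at room temperature.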
Numbers without * were called inactive; i = inactive; u = inconclusive; x = not tested or not shown; [ ] = another dose, or the depositor's remark. Unless noted, calls follow the shape of the dose curve; as a rule, active = well fitted curve in the direction sought with a large enough effect; inconclusive = small, poorly fitted or top-dose-only effect, or another doubt; inactive = no such curve, though single readings can be large; an effect the other way counts as inactive or inconclusive.

SMILES | RGS4 inhibitor | Six1-Eya2 inh | CtBP-E1A inh | pAkt inh | Glioma ERSR ind
CCOC(=O)C(=CNc1cc(C)nn1-c1ccccc1)C(=O)OCC | -15.2% | -10.4 | -9.0 | i | -3.3%
Cc1cc[n+](CCC2CCCCC2)c2ccccc12 | x | x | x | x | -3.6%
CC(=O)c1ccc(NC2=C(N3CCOCC3)C(=O)c3ccccc3C2=O)cc1 | 11.4% | u | 0.3 | i | -1.0%
O=C(Cc1cccc2ccccc12)N/N=C/c1ccc(Sc2nc3ccccc3s2)o1 | 6.9% | -0.3 | -11.3 | -112.2%* | -3.5%
COc1ccc(C(=O)NCc2nc(-c3cccc(NC(=O)c4ccc(C)s4)c3)oc2C)cc1 | x | x | x | x | -5.2%
Cc1cnc(C)c(-c2cc(F)cc3c2OC(CNC(=O)CN2CCCC2)C3)n1 (stereo not given) | x | x | x | x | 0.1%
O=C(N/N=C/c1ccc(O)c(O)c1O)/C(=C/c1ccc([N+](=O)[O-])cc1)NC(=O)c1ccccc1 | u | -90.0* | -94.5* | i | -4.0%
O=C(CSCC(=O)Nc1ccccc1)N/N=C/c1c(O)ccc2ccccc12 | 12.5% | u | -71.9* | i | -6.6%
O=C(CSc1ncccn1)N1CCCCCC1 | -2.8% | 4.7 | 5.4 | i | 1.8%
CC(c1ccccc1)C1CC(=O)N(c2ccc(C(=O)O)cc2)C1=O (stereo not given) | 7.2% | 7.4 | -7.8 | -81.2%* | -2.1%
O=C(CCc1ccc(S(=O)(=O)N2CCOCC2)cc1)N/N=C/c1ccc(O)c(O)c1O | u | -68.2* | -72.8* | i | -10.0%
Oc1cccc(/C=N/NC(=S)NCCN2CCOCC2)c1O | -8.5% | -69.3* | -93.7* | i | 1.8%
CN1/C(=C/C(=S)NC(=O)C2(C)CC2(Cl)Cl)C(C)(C)c2ccccc21 (stereo not given) | -37.3% | -66.3* | -71.7* | i | 1.9%
COc1ccccc1-c1ccnc(-n2ncc(C(=O)NCc3cccnc3)c2C)n1 | x | x | x | x | 0.7%
CCOC(=O)C1CCN(Cc2cc(Cl)c3ccccc3c2O)CC1 | u | -8.0 | 0.1 | i | 28.2µM*
C=CCn1c(-c2cccc(Cl)c2)n[nH]c1=S | -32.6% | -2.0 | 7.1 | -108.7%* | 2.3%
C=CCNc1nc(=S)[nH]c2cc(OC)c(OC)cc12 | -17.0% | -82.5* | -73.5* | i | -5.1%
O=C(Nc1nccs1)c1ccc(CSc2nnnn2-c2ccccc2)cc1 | -7.9% | -68.3* | -78.9* | i | 6.3%
O=C(C[N+]12CCCc3cccc(c31)CCC2)c1ccc2ccccc2c1 | x | x | x | x | -1.7%
Clc1cc2cccnc2c2ncccc12 | -7.6% | -67.2* | -96.0* | i | -7.1%
COc1ccc(CNCCC(c2ccc(OC)cc2)c2ccccc2OC)cc1 (stereo not given) | 5.0%[56.9 µM] | -2.4 | -1.2 | i | -2.2%
COc1ccc(N(CC(=O)Nc2cccc(C)c2C)S(=O)(=O)c2c(C)n[nH]c2C)cc1 | 1.6% | u | -66.5* | i | -3.3%
COc1cc([C@@H]2c3cc4c(cc3[C@@H](O[C@@H]3O[C@H]5CO[C@H](C)O[C@H]5[C@H](O)[C@@H]3O)[C@H]3COC(=O)[C@H]23)OCO4)cc(OC)c1OP(=O)(O)O | x | x | x | x | -2.5%
COc1ccc(-c2cc(C(F)(F)F)nc(S(C)(=O)=O)n2)cc1 | -50.5% | 3.9 | 2.9 | -97.9%* | -11.6%
O=C(CSc1ccncc1)NCC1Cc2cccc(-c3cncnc3)c2O1 (stereo not given) | x | x | x | x | -3.2%
SMILES | RGS4 inhibitor | Six1-Eya2 inh | CtBP-E1A inh | pAkt inh | Glioma ERSR ind
NC(C(=O)O)(c1ccc(P(=O)(O)O)cc1)C1CC1 (stereo not given) | x | x | x | x | -4.2%
O=C(O)c1cc(Nc2cc(Cl)c3nonc3c2[N+](=O)[O-])ccc1O | -85.7% | -79.3* | x | i | -4.2%
O=[N+]([O-])c1cccc(/C=N/Nc2nccnc2Cl)c1 | 30.6% | -7.4 | -16.5 | -82.9%* | u
Clc1ccc(-c2cnnc(-c3ccccn3)n2)cc1 | 28.2% | -86.3* | -84.0* | i | 0.4%
c1cncc(OC2CCN(Cc3ccc4c(c3)CN(Cc3ccc5c(c3)CCO5)CCO4)CC2)c1 | x | x | x | x | -4.4%
CC1(c2ccccc2)NC(=O)N(CC(=O)NNC(=O)c2ccccc2)C1=O (stereo not given) | 27.5% | 2.0 | 0.7 | i | 2.7%
Cc1c(CCC(=O)O)c(=O)oc2cc3occ(-c4ccc(F)cc4)c3cc12 | 21.7% | u | u | i | u
O=C(CSc1cccc2cccnc12)Nc1ccccc1F | -3.0% | u | u | i | 2.2%
COc1ccc([C@H]2[C@H](C(=O)C(C)(C)C)N3N=Cc4ccccc4C3[C@]23N=C(c2ccccc2)OC3=O)cc1OC (stereo not given in full) | -27.9% | -11.4 | -5.1 | -106.4%* | -0.5%
Nc1ccc(/C=C/c2ccnc3ccccc23)cc1[N+](=O)[O-] | x | x | x | x | -1.0%
O=C1OC2(c3cc(I)c(O)c(I)c3Oc3c2cc(I)c(O)c3I)c2c(Cl)c(Cl)c(Cl)c(Cl)c21 | x | x | x | x | -9.5%
CCOC(=O)Nc1ccc2c(c1)N(C(=O)CCN1CCN(CCO)CC1)c1ccccc1S2 | -7.4% | -3.3 | -4.8 | -123.5%* | -2.0%
O=C(Nc1nc(-c2ccccn2)cs1)c1ccc2c(c1)OCCO2 | u | -81.8* | u | i | -8.2%
O=C(C1CC1)N1CCc2cc(Br)cc(S(=O)(=O)NC3CCCCC3)c21 | 21.5% | -15.5 | -12.1 | -118.7%* | -3.3%
Cc1c(C(=O)NCC2(N3CCOCC3)CCCCCC2)cnn1-c1nccc(-c2ccccc2F)n1 | x | x | x | x | -0.6%
COc1cccc(CN2C(=O)NC(C)(C3CCN(Cc4cc(F)cc(F)c4)CC3)C2=O)c1OC (stereo not given) | x | x | x | x | -4.4%
CC1(C(=O)O)CCC2(C)CCC3(C)C(=CC(=O)[C@@H]4C5(C)CC[C@H](O[C@H]6O[C@H](C(=O)O)C(O)C(O)[C@H]6O[C@@H]6O[C@H](C(=O)O)C(O)C(O)C6O)C(C)(C)[C@@H]5CCC43C)[C@@H]2C1 (stereo not given in full) | x | x | x | x | -0.4%
CCN(CC)c1ccc(/C=N/NC(=O)c2ccco2)cc1 | -38.0% | -11.3 | -26.1 | i | -12.9%
O=C(COc1ccc(Br)cc1)N1CCOCC1 | -3.9% | -6.6 | 7.2 | i | 0.9%
